# Test results from PubChem BioAssay (Tox21).
# Results filed as inconclusive are left out. Entries that show only a call come without a potency. A number with no mark means an inactive call. Activity calls are given as the source filed them. Calls follow the shape of the dose curve; as a rule, active = well fitted curve in the direction sought with a large enough effect in the repeat runs; inconclusive = weak or mixed curves; inactive = no such curve, though single readings can be large; an effect the other way counts as inactive or inconclusive.
# Legend:
# [1] = biological target: Cytochrome P450 2C9 (Homo sapiens) (UniProt P11712); experiment: Cytochrome P450 Family 2 Subfamily C Member 9 (CYP2C9) small molecule antagonists: luciferase reporter qHTS assay (AID 1671198); conditions: P450-Glo CYP2C9 enzyme assay, luciferin luminescence; series mostly up to 115 µM
# Sequence of Cytochrome P450 2C9 (Homo sapiens) (P11712 whole entry, looked up): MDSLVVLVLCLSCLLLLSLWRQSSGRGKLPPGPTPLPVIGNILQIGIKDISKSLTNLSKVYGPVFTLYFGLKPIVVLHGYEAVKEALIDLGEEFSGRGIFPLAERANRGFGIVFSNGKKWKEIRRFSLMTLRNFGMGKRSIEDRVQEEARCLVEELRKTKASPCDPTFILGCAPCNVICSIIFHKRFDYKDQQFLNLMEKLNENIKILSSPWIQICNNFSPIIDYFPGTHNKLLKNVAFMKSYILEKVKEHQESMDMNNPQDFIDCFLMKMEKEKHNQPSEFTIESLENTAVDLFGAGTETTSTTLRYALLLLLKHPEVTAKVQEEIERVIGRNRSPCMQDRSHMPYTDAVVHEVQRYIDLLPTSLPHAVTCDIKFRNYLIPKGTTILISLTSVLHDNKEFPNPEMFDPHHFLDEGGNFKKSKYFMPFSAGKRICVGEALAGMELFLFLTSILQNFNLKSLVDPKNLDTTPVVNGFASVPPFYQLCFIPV
# In short: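 Enzyme-substrate mix preincubated with compound 10 min at room temperature; reaction started with NADPH regeneration solution, 1 h 37C. Luminescent luciferin product read after 20 min detection reagent.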
# [2] = biological target: Cytochrome P450 1A2 (Homo sapiens) (UniProt P05177); experiment: Cytochrome P450 Family 1 Subfamily A Member 2 (CYP1A2) small molecule antagonists: luciferase reporter qHTS assay (AID 1671199); conditions: P450-Glo CYP1A2 enzyme, luciferin luminescence, 1 h; series mostly up to 115 µM
# Sequence of Cytochrome P450 1A2 (Homo sapiens) (P05177 whole entry, looked up): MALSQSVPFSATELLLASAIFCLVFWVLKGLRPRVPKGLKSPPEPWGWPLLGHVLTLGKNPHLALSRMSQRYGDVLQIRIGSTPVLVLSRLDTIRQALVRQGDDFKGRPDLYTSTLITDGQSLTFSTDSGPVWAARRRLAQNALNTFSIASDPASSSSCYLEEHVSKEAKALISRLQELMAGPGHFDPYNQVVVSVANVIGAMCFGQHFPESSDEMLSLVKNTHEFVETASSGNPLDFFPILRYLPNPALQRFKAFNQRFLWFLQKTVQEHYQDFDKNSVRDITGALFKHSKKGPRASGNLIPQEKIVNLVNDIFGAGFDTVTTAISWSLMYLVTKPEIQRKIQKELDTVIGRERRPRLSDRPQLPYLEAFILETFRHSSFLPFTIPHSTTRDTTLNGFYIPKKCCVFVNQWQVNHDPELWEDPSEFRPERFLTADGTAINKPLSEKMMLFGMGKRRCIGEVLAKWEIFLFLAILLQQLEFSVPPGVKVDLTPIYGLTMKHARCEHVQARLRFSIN
# In short: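 Steps: enzyme-substrate mix dispensed; test compounds and furafylline control pinned in; 10 min room temperature; NADPH regeneration solution added, 1 h; reaction stopped with luciferin detection reagent; luminescence read after 20 min.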
# [3] = biological target: Voltage-gated inwardly rectifying potassium channel KCNH2 (Homo sapiens) (UniProt Q12809); experiment: Human Ether-a-go-go-Related Gene (hERG) channel small molecule antagonists: fluorescence cell-based qHTS assay (AID 1671200); conditions: hERG-U2OS cells, FluxOR thallium flux fluorescence; series mostly up to 76.8 µM;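 as to activity change, negative = inhibition: hERG-expressing U2OS cells given a thallium stimulus after FluxOR II dye loading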
# Sequence of Voltage-gated inwardly rectifying potassium channel KCNH2 (Homo sapiens) (Q12809 whole entry, looked up): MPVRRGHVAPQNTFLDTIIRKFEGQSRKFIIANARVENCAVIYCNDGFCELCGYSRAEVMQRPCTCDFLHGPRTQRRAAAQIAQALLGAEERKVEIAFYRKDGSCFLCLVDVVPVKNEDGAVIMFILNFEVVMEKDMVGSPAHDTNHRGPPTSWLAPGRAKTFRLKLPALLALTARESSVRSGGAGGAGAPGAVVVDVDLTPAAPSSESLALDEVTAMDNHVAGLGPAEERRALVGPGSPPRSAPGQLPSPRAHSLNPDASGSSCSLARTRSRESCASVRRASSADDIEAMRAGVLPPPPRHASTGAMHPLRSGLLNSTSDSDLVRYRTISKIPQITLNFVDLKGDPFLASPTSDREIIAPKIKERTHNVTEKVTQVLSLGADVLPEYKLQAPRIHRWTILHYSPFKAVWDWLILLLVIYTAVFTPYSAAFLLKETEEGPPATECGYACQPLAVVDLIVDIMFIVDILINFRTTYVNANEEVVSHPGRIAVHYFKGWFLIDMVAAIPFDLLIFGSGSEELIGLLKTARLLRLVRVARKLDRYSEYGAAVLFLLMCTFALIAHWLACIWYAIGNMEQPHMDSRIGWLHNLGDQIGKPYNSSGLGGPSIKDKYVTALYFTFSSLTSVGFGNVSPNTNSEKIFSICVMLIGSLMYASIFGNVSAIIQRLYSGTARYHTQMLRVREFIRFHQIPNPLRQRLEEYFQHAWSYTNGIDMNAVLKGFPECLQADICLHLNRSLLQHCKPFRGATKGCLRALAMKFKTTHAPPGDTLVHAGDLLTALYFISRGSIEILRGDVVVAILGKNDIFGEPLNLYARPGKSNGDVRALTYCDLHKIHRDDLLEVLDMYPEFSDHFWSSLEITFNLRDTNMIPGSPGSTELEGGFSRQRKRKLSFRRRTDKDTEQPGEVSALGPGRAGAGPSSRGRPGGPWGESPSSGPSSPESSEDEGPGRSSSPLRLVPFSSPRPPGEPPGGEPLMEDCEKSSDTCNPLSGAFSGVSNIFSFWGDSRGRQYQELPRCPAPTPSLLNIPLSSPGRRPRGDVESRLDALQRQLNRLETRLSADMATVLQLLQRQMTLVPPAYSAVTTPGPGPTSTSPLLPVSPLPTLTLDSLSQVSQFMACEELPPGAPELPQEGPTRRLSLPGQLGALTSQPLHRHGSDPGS
# In short: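 Thallium served as the potassium surrogate; its influx into dye-loaded U2OS cells carrying the channel was measured by fluorescence over 2 min.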
# [4] = biological target: Cytochrome P450 3A4 (Homo sapiens) (UniProt P08684); experiment: Cytochrome P450 Family 3 Subfamily A Member 4 (CYP3A4) small molecule antagonists: luciferase reporter qHTS assay (AID 1671201); conditions: P450-Glo CYP3A4 enzyme, luciferin luminescence, 1 h; series mostly up to 115 µM
# Sequence of Cytochrome P450 3A4 (Homo sapiens) (P08684 whole entry, looked up): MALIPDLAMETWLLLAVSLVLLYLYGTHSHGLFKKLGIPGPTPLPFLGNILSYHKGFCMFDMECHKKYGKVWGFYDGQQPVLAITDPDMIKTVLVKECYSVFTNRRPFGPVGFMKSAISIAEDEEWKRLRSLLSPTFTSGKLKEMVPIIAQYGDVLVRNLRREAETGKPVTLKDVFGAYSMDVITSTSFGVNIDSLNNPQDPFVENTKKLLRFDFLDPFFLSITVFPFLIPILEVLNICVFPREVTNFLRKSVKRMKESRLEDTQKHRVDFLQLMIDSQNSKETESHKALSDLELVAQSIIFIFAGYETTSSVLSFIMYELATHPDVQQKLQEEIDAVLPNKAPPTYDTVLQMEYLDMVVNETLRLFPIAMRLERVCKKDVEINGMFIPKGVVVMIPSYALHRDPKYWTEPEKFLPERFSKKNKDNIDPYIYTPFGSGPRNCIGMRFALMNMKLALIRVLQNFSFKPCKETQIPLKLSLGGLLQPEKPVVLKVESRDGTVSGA
# In short: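 Relative luminescence units after 20 min with luciferin detection reagent served as read-out. Beforehand, CYP3A4 turned over a proluciferin substrate for 1 h at room temperature with NADPH regeneration, following 10 min compound preincubation.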
# Also: nearly all actives have a fitted effect of over 50% in size.
# Potency is read from the fitted curve at half-maximal effect.
smiles,measurement,setting,value
CC(C)COC(=O)COc1cc(Cl)c(Cl)cc1Cl,Potency,[1],35.5 µM (active)
O=C(O)CCCc1c[nH]c2ccccc12,Potency,[1],inactive
same,Potency,[2],inactive
same,Potency,[3],inactive
same,Potency,[4],inactive
CCCCOC(=O)CCCCC(=O)OCCCC,Potency,[1],11.2 µM (active)
same,Potency,[2],31.7 µM (active)
same,Potency,[3],inactive
same,Potency,[4],inactive
Nc1cccc2c(N)cccc12,Potency,[1],9.2 µM (active)
same,Potency,[2],3.72 µM (active)
same,Potency,[3],inactive
O[C@@H](CNC[C@H](O)[C@H]1CCc2cc(F)ccc2O1)[C@@H]1CCc2cc(F)ccc2O1,Potency,[1],inactive
same,Potency,[2],inactive
same,Potency,[3],2.68 µM (active)
same,Potency,[4],inactive
CC[C@H]1OC(=O)[C@H](C)[C@@H](O[C@H]2C[C@@](C)(OC)[C@@H](O)[C@H](C)O2)[C@H](C)[C@@H](O[C@@H]2O[C@H](C)C[C@H](N(C)C)[C@H]2O)[C@](C)(O)C[C@@H](C)/C(=N\OCOCCOC)[C@H](C)[C@@H](O)[C@]1(C)O,Potency,[1],inactive
same,Potency,[2],inactive
same,Potency,[3],inactive
same,Potency,[4],3.33 µM (active)
CN1CCCN(C(c2ccccc2)c2ccc(Cl)cc2)CC1 (stereo not given),Potency,[1],inactive
CCOC(=O)c1c(N)sc2c1CCN(Cc1ccccc1)C2,Potency,[1],3.47 µM (active)
same,Potency,[2],15.5 µM (active)
COc1ccc(/C=C/C(=O)c2ccc(OC)cc2OC)cc1,Potency,[1],6.92 µM (active)
same,Potency,[2],4.56 µM (active)
same,Potency,[3],inactive
CCCCC[C@H](O)/C=C/[C@H]1[C@H](O)CC(=O)[C@@H]1C/C=C\CCCC(=O)O,Potency,[1],inactive
same,Potency,[2],inactive
same,Potency,[3],inactive
same,Potency,[4],inactive
O=C(O)c1ccc(O)cc1O,Potency,[1],inactive
same,Potency,[2],inactive
same,Potency,[3],inactive
same,Potency,[4],inactive
Cc1cc(CCCOc2c(C)cc(-c3noc(C(F)(F)F)n3)cc2C)on1,Potency,[1],8.71 µM (active)
CC(=O)OCC1=C(C(=O)O)N2C(=O)[C@@H](NC(=O)CSc3ccncc3)[C@H]2SC1,Potency,[1],13.8 µM (active)
same,Potency,[2],inactive
CCOC(=O)C(C)O (stereo not given),Potency,[1],inactive
same,Potency,[2],inactive
same,Potency,[3],inactive
same,Potency,[4],inactive
O=C(O)CCC(=O)OC[C@@H](NC(=O)C(Cl)Cl)[C@H](O)c1ccc([N+](=O)[O-])cc1,Potency,[1],inactive
same,Potency,[2],inactive
same,Potency,[3],inactive
CSCC[C@H](NC(=O)[C@H](Cc1c[nH]c2ccccc12)NC(=O)CCNC(=O)OC(C)(C)C)C(=O)N[C@@H](CC(=O)O)C(=O)N[C@@H](Cc1ccccc1)C(N)=O,Potency,[1],inactive
same,Potency,[2],inactive
same,Potency,[3],inactive
c1ccc2sc(SSc3nc4ccccc4s3)nc2c1,Potency,[1],9.52 µM (active)
same,"activity change, negative = inhibition",[2],-16.1% [at 23.6 µM]
same,"activity change, negative = inhibition",[3],5.4% [at 15.8 µM]
CC(=O)N[C@@H](Cc1ccc(O)cc1)C(=O)O,Potency,[1],inactive
same,Potency,[2],inactive
same,Potency,[3],inactive
same,Potency,[4],inactive
COc1cc(NCc2ccc3nc(N)nc(N)c3c2C)cc(OC)c1OC,Potency,[1],15.5 µM (active)
same,Potency,[2],7.76 µM (active)
same,Potency,[3],inactive
CCOC(=O)Oc1ccc(CCNC(=O)[C@H](CCSC)NC(C)=O)cc1OC(=O)OCC,Potency,[1],17.4 µM (active)
same,Potency,[2],inactive
same,Potency,[3],inactive
CC(C)(C)C(O)/C=C/c1ccc2c(c1)OCO2 (stereo not given),Potency,[1],3.89 µM (active)
same,Potency,[2],5.75 µM (active)
CC(=O)Oc1cccc(O)c1,Potency,[1],inactive
Cc1ccc2nc(N)[nH]c(=O)c2c1Sc1ccncc1,Potency,[1],5.49 µM (active)
same,Potency,[2],2.88 µM (active)
same,Potency,[3],inactive
Cc1ccc(N(CC2=NCCN2)c2cccc(O)c2)cc1,Potency,[1],inactive
same,Potency,[2],inactive
COC(=O)C1=C(C)NC(C)=C(C(=O)OC(C)(C)CN(C)CCC(c2ccccc2)c2ccccc2)C1c1cccc([N+](=O)[O-])c1 (stereo not given),Potency,[1],2.45 µM (active)
CC(C)C(O)C(C)(C)CO (stereo not given),Potency,[1],65.3 µM (active)
same,Potency,[2],65.3 µM (active)
same,Potency,[3],inactive
CC1=C2[C@@H]([C@H](C)CC[C@H]2/C=C(\C)C(=O)O)[C@H](O)C1,Potency,[1],inactive
same,Potency,[2],inactive
same,Potency,[3],inactive
same,Potency,[4],inactive
CC(C)(C(=O)c1cccnc1)c1cccnc1,Potency,[1],inactive
same,Potency,[2],inactive
same,Potency,[3],inactive
same,Potency,[4],0.389 µM (active)
COc1ccc(-c2cc(C(F)F)nn2-c2ccc(S(N)(=O)=O)cc2)cc1F,Potency,[1],8.71 µM (active)
same,Potency,[2],inactive
O=[N+]([O-])C1(Br)COCOC1,Potency,[1],7.1 µM (active)
same,Potency,[2],15.9 µM (active)
same,Potency,[3],54.9 µM (active)
Nc1ccc(S(=O)(=O)NCc2ccccc2)cc1,Potency,[1],inactive
same,Potency,[2],inactive
same,Potency,[3],inactive
O=C(O)CCC(=O)c1ccc(-c2ccccc2)cc1,Potency,[1],inactive
same,Potency,[2],inactive
same,Potency,[3],inactive
same,Potency,[4],inactive
CN(C)CC/C=C1\c2ccccc2Sc2ccc(Cl)cc21,Potency,[1],inactive
same,Potency,[2],7.23 µM (active)
same,Potency,[3],3.01 µM (active)
